Source: PubChem BioAssay (NCI)
About 83,000 compounds went through this panel and 20% of them were active in at least one assay; those are over-represented in the sample as a whole.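 Each cell line was grown in a 96-well plate and treated with one concentration of compound for 48 hours. Values below 10 were considered active.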 Calls of active or inactive are those of the source.

System: UO-31 renal
Experiment: NCI-60 one-dose screen, 48 h (100 = growth as untreated, 0 = no growth, -100 = all killed)
Conditions: 10 µM unless noted

**Q.** Which growth does the source give for `O=S(=O)(NCCCNc1nccc(-c2[nH]c(-c3ccccc3)nc2-c2ccc(F)c(O)c2)n1)c1cccc(F)c1` here?
**A.** Its growth is 139% (inactive).

**Q.** For `Cn1cc(-c2cc3ncnc(Nc4ccc(NC(=O)Nc5cc(C(C)(C)C)on5)cc4)c3s2)cn1`, which growth is on record?
**A.** Its growth is 41.7% (inactive).

**Q.** `Cn1ncc2c(C(=O)c3ccc(F)cc3)nc(C(C)(C)C)nc21` was tested. Which growth did it give?
**A.** Its growth is 93.9% (inactive).

**Q.** Which growth does the source give for `N#Cc1c(-c2cccs2)cc(-c2cnccn2)nc1SCC(=O)N/N=C/c1ccc(Cl)cc1` here?
**A.** Its growth is 92.6% (inactive).

**Q.** `O=C(/C=C/c1cc(Cl)ccc1Cl)Nc1ncc(Cc2ccc(Cl)cc2)s1` was tested. Which growth did it give?
**A.** Its growth is 19.3% (inactive).

**Q.** How did the growth turn out when `CNC(=O)c1cc(N2CCc3cc(NC(=O)Nc4ccc(N5CCN(C)CC5)c(C(F)(F)F)c4)ccc32)ccn1` was run?
**A.** The growth was 88.7% (inactive).

**Q.** For `CCc1cc(O)ccc1Nc1cc(-c2ccc(-n3cccn3)cc2)[nH]n1`, which growth is on record?
**A.** The growth was 50.9% (inactive).

**Q.** Which growth does the source give for `COc1ccc2[nH]cc(-c3nc(N)nnc3-c3cn(C)c4ccc(Br)cc34)c2c1` here?
**A.** Its growth is 40.7% (inactive).

**Q.** `CCCCCCCCCCCC(=O)NC(C)(C)C(=O)N1CCCC1C(=O)NC(C)(C)C(=O)NC(C)(C)C(=O)N1CCCC1C(=O)NC(C)(C)C(=O)NC(C)(C)C(=O)N1CCCC1C(=O)NC(C)C(=O)NCCC(=O)NC(C)C(=O)NC(C)(C)C(=O)NC(C)(C)C(=O)NC(C)(C)C(=O)NCCC(=O)NC(C)(C)C(=O)NC(C)(C)C(=O)NC(C)(C)C(=O)NC(C)C(=O)NCCC(=O)O` (stereo not drawn) was tested. Which growth did it give?
**A.** Its growth is -99.7% (active).

**Q.** With `CCCc1[nH]c(-c2cc(N)ccc2Cl)c2c1C(=O)CCCC2` as the molecule, how does the growth read?
**A.** Its growth is 78.3% (inactive).

**Q.** With `CC1=C(C)C(=O)C(Nc2ccc(C)cc2)=C(Br)C1=O` as the molecule, how does the growth read?
**A.** Its growth is 87.5% (inactive).

**Q.** For `O=S(=O)(Oc1ccc(-c2cn3ccsc3n2)cc1)c1cccc(C(F)(F)F)c1`, which growth is on record?
**A.** The growth was 93.1% (inactive).

**Q.** How did the growth turn out when `C#CCOc1cccc(/C(N)=N/C(N)=N/c2nc3ccccc3s2)c1` was run?
**A.** Its growth is 91.8% (inactive).

**Q.** `CCOC(=O)c1c(NC(=O)c2ccc(C(F)(F)F)cc2)sc2c(CN3CCN(C)CC3)c(O)ccc12` was tested. Which growth did it give?
**A.** Its growth is -93.6% (active).

**Q.** `Cc1ccc(NC(=O)Nc2nc3ccc([N+](=O)[O-])cc3s2)cc1` was tested. Which growth did it give?
**A.** The growth was 6.85% (active).

**Q.** Which growth does the source give for `CCOC(=O)c1c(NCC(=O)Nc2cccc([N+](=O)[O-])c2)sc(C(C)=O)c1C` here?
**A.** The growth was -12.7% (active).

**Q.** With `O=C(CCCCCCNC(=O)C(O)(O)C(F)(F)F)Nc1ccc(Br)cc1` as the molecule, how does the growth read?
**A.** Its growth is -2.06% (active).

**Q.** With `Cc1ccccc1N1CCN(C2=C(Cl)C(=O)c3ncccc3C2=O)CC1` as the molecule, how does the growth read?
**A.** Its growth is 2.66% (active).

**Q.** For `O=C1[C@@H]2Cc3c([nH]c4ccccc34)[C@H](c3ccc(Br)cc3)N2C(=O)CN1C1CCN(Cc2c(Cl)cccc2Cl)CC1`, which growth is on record?
**A.** Its growth is 67.7% (inactive).

**Q.** Which growth does the source give for `Cc1ccc(CSC2=C(Cl)CN(c3ccc(Cl)cc3)C2=O)cc1` here?
**A.** The growth was 78.6% (inactive).

**Q.** How did the growth turn out when `COC(=O)CCCNCCCn1ccc2cc(NCc3cccc(-c4ccccc4)c3C)ccc21` was run?
**A.** Its growth is 54.5% (inactive).

**Q.** With `C#CCOc1ccccc1/C=N/Nc1nc(-c2ccc(Cl)cc2)cs1` as the molecule, how does the growth read?
**A.** The growth was 75.9% (inactive).

**Q.** For `CC(=O)c1c([Si](C)(C)C)c2cc(C#N)ccn2c1C(=O)c1ccc(Br)cc1`, which growth is on record?
**A.** Its growth is 77.2% (inactive).

**Q.** `O=C(COc1ccc(/C=C2\C(=O)Nc3ccc(F)cc32)cc1)Nc1ccccc1` was tested. Which growth did it give?
**A.** Its growth is 85.4% (inactive).

**Q.** Which growth does the source give for `COc1ccc(CC(C)=C(c2ccc(OCCN3CCCC3)cc2)c2ccc(OCCN3CCCC3)cc2)cc1` here?
**A.** Its growth is -94.9% (active).

**Q.** `O=C(CSc1nc2ccccc2c(=O)n1-c1ccc(S(=O)(=O)Nc2ccc(Cl)nn2)cc1)Nc1ccc(S(=O)(=O)Nc2ccc(Cl)nn2)cc1` was tested. Which growth did it give?
**A.** Its growth is 87.9% (inactive).

**Q.** How did the growth turn out when `C=C(C)[C@@H]1CC[C@]2(COP(=O)(OCC)OCC)CC[C@]3(C)[C@H](CC[C@@H]4[C@@]5(C)CC[C@H](OP(=O)(OCC)OCC)C(C)(C)[C@@H]5CC[C@]43C)[C@@H]12` was run?
**A.** Its growth is 22.6% (inactive).

**Q.** `COC(=O)c1cccc(NC2=C(Cl)C(=O)C(C)=C(C)C2=O)c1` was tested. Which growth did it give?
**A.** Its growth is 89.4% (inactive).

**Q.** `Cn1cc(-c2nc(N)nnc2-c2c[nH]c3ccc(Br)cc23)c2cc(F)ccc21` was tested. Which growth did it give?
**A.** The growth was 58.8% (inactive).

**Q.** How did the growth turn out when `O=C(O)c1ccc(-n2c(=O)n(-c3cccc(C(F)(F)F)c3)c(=O)c3cc(-c4ccc(F)cc4F)ccc32)cc1` was run?
**A.** The growth was 8.03% (active).

**Q.** How did the growth turn out when `O=C1[C@H]2Cc3c([nH]c4ccccc34)[C@H](c3ccc(Br)cc3)N2C(=O)CN1C1CCN(CC2CCCCC2)CC1` was run?
**A.** Its growth is 45.3% (inactive).

**Q.** `C#Cc1nc(/C=C/CCCCCCC(=O)NO)cs1` was tested. Which growth did it give?
**A.** The growth was -93.1% (active).

**Q.** For `C#CCN(C)CCCOc1ccc(NC(=O)CCCCCCCCC(=O)NO)cc1Cl`, which growth is on record?
**A.** The growth was 51.7% (inactive).
